Results from PubChem BioAssay (NCI).
This is part of a sample that, as a whole, favours compounds with a hit. Of some 79,000 tested, about 15% had one in any assay. Unmarked numbers belong to inactive results. The source made the active and inactive calls. Rule as the data show it: active = growth inhibition above about 70%; inactive = the rest.

Experiment: NCI Yeast Anticancer Drug Screen. Data for the mlh1 rad18 strain (AID 175)
Conditions: S. cerevisiae mlh1 rad18 strain growth inhibition; at 50.0 µM; stronger effect = higher value
Summary of the method: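 Inhibition values reflect reduced growth of mutant yeast versus vehicle-treated controls following compound exposure; the mutations affect DNA damage repair.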

| Compound | growth inhibition |
| --- | --- |
| O=C(CC(=O)N1N=C(N(c2ccccc2)c2ccccc2)CC1c1ccccc1)Nc1ccccc1 (stereo not given) | 0.1% |
| NS(=O)(=O)c1ccc(NC(=O)Nc2cccc(Cl)c2)cc1 | -11.3% |
| [O-][N+]1=C(c2ccccc2)C(c2ccccc2)C(c2ccccc2)O1 (stereo not given) | 11.2% |
| O=[N+]([O-])c1ccc(F)cc1 | 4.75% |
| COc1cc(C)c(C#N)c(OC)n1 | 14.8% |
| Clc1cc(Cl)c(SSc2cc(Cl)c(Cl)cc2Cl)cc1Cl | -22.6% |
| COc1cc2nccnc2c(N)c1OC | 19.9% |
| O=C1c2ccccc2C(c2ccccc2)C1c1ccccc1 (stereo not given) | 0.8% |
| Cc1nc2c(=O)[nH]c(=S)[nH]c2[nH]c1=O | -1% |
| N#CCCCCCCC(N)=O | -16.2% |
| O=C(NNc1c(F)c(F)c(C(F)(F)F)c(F)c1F)c1ccccc1 | -19.1% |
| CCCCCCCCCCCCCCNC(=O)C(C)O (stereo not given) | -2.2% |
| NC(=O)Cc1nc(O)cc(=O)[nH]1 | -2.15% |
| COc1cc(/C=N\N=C(/C)c2ccc(C)cc2C)cc(OC)c1OC | 24.6% |
| CSCNC(=S)Nc1ccc(Cl)c(Cl)c1 | 61.3% |
| Brc1ccc(Nc2ccc(Br)cc2Br)c(Br)c1 | 10.2% |
| O=c1cc(-c2ccc(O)cc2)oc2cc(O)cc(O)c12 | -14.9% |
| O=C1CCCCCCCCCCC1Cc1cc(O)c(CC2CCCCCCCCCCC2=O)cc1O (stereo not given) | -12.8% |
| Nc1nc(=S)c2[nH]cnc2[nH]1 | -125% |
| CC(=O)NO | 11.3% |

| Compound | growth inhibition |
| --- | --- |
| CC1(C)Cc2ccccc2C(C)(Cl)C(=O)N1 (stereo not given) | 17.8% |
| Cc1ccc(C2(C)CC[C@@H]3C[C@@]32C)c(O)c1 (stereo not given in full) | 91.8% (active) |
| CCN(CC)C1Oc2cc3c(cc2C(c2cc(OC)c(O)c(OC)c2)C1C)OCO3 (stereo not given) | 3.85% |
| NOCc1ccc(OCc2ccccc2)cc1 | -11.5% |
| CCC(=O)NN(C(C)=O)c1ccccc1 | 18.9% |
| Cc1[nH]c(=O)[nH]c(=O)c1C | 7.35% |
| COc1ccc(/C=C/C(=O)C(C)(C)CN2CCCCC2)cc1 | 39.2% |
| C(=N\OCCc1ccccc1)/c1ccccn1 | 4% |
| CCOC(=O)C(C(=O)c1cccnc1)C(C(=O)OCC)C(=O)c1cccnc1 (stereo not given) | 5.55% |
| CCCCCCCCCCCCCCCCCC1=NCC(C)O1 (stereo not given) | -10.1% |
| CC(O)c1ccc2c(c1)Nc1ccccc1S2 (stereo not given) | -11% |
| Cc1nn(C)c(C#N)c1[N+](=O)[O-] | 0.8% |
| CCC(C)NC(=O)c1ccccc1C (stereo not given) | -0.2% |
| CSC(=S)Nc1cc(C)cc(C)n1 | 60.8% |
| COc1cc2c(cc1OC)C(=O)C1(CO)COC(=O)C1C2 (stereo not given) | 5.9% |
| CC(=O)Nc1nc(C)c(CC/C=C/c2ccc([N+](=O)[O-])cc2)c(Cl)n1 | 53% |
| CC(=O)N/N=C1\NN(C(C)=O)C2(S1)C(=O)Nc1ccccc12 (stereo not given) | 33.1% |
| O=C(O)C(=Cc1cccc2ccc3ccccc3c12)C(=O)O | -6.2% |
| COC(=O)c1ccc(OC(=O)Nc2ccc(Br)cc2)cc1 | 19.9% |
| O=C(Nc1ccccc1Cl)c1ccc(Cl)cc1 | -4.75% |
